Test [1] concerns the target Lysosomal acid glucosylceramidase (Homo sapiens) (UniProt P04062). The test can be described thus: Glucocerebrosidase-p2 (AID 348; in the data active means potency below about 10 µM; further: potency means the concentration at half of the fitted maximal effect). To be noted: purified GBA, blue fluorogenic substrate, 40 min. In a few lines: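 Compounds titrated from 0.6 nM upwards against 0.2 nM enzyme in pH 5.9 citric acid/KH2PO4, taurocholate, tween-20; blue fluorogenic substrate 80 uM, 40 min room temperature, stopped and read Ex 365/Em 440 for AC50.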

Test [2] in a line: AP1 Signaling Pathway (AID 357). Further: on the % scale 0 is the no-effect control and ±100 the full control effect. The conditions noted are these: ME-180 AP-1-bla reporter, EGF-induced, beta-lactamase ratio, 5 h; at 7.69 µM (top of the series) unless noted. In a few lines: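 Cells are seeded overnight, exposed to compound titrations and an EC50 level of EGF for 5 hours at 37 °C, then loaded with CCF4 dye for 2.5 hours. Beta-lactamase activity under the AP-1 element is read as a blue/green ratio.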

Test [3] can be described thus: NFAT Signaling Pathway (AID 444).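 Further: carbachol stimulus at about its EC50 of 1 µM final; on the % scale 0 is the no-effect control and ±100 the full control effect.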 To be noted: Jurkat NFAT-bla M1, carbachol, beta-lactamase ratio, 5 h; at 7.69 µM (top of the series) unless noted. In a few lines:
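Read-out: CCF4 FRET ratio (460 nm/530 nm) after 1 h RT dye loading, used for %activity and AC50 from titration series. Cells: Jurkat NFAT-β-lactamase/M1 line, treated with compound plus 1 uM carbachol for 5 h, 37 °C.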

A short description of test [4]: Stat Signaling Pathway (AID 446).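 Further: ME-180 cervical cancer cells given 40 pM IL-6 alongside compound; SIE-controlled beta-lactamase reporter measured as 460/530 nm FRET emission ratio; on the % scale 0 is the no-effect control and ±100 the full control effect.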 To be noted: ME-180 SIE beta-lactamase reporter, IL-6 stimulated, 5 h; at 7.69 µM (top of the series) unless noted. The method, boiled down: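 Screening format detects activators and inhibitors alike: ME-180 SIE-bla cells stimulated at 40 pM IL-6 for 5 hrs with compound, then dual-emission beta-lactamase read at 405 nm excitation.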

Test [5] addresses Glucocorticoid receptor (Homo sapiens) (UniProt P04150). The test can be described thus: GR-GFP Redistribution (AID 450;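 active means compounds whose dose series gives a full or clear partial fitted curve of increased nuclear translocation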; further: potency means the concentration at half of the fitted maximal effect). The conditions noted are these: U2OS GR-GFP nuclear translocation, laser cytometry, 2 h.
Test [6] has the same target. The experiment in a line: GR-EFC Redistribution (AID 451; calls by dose curve; further: potency means the concentration at half of the fitted maximal effect). To be noted: CHO-K1 GR-EFC translocation, beta-gal luminescence, 2 h. The method, boiled down:
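Translocation of GR-ED fusion to nuclear EA restores b-gal, read by luminescence after 1 h room-temperature detection. Engineered CHO-K1 biosensor cells, 1,000/well, exposed 2 h at 37 C to titrations up to 46 uM final.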

Test [7] addresses Mitogen-activated protein kinase 10 (Mus musculus) (UniProt Q61831). The test can be described thus: JNK3 AlphaScreen Assay (AID 530).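 Further: kinase came from lysate of stimulated human HepG2 cells; signal reports phosphorylation of biotinylated GST-cJun 1-79 at Ser73 with 10 µM ATP; on the % scale 0 is the no-effect control and ±100 the full control effect.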 The conditions noted are these: JNK3 lysate, c-Jun phosphorylation; series mostly up to 11.4 µM. The method, boiled down: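 Room-temperature AlphaScreen kinase assay; pre-activated HepG2 lysate as JNK3 source, biotin-GST-cJun(1-79) substrate, 10 uM ATP, compound 15 min preincubation.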

The target in test [8] is 3',5'-cyclic-AMP phosphodiesterase 4B (Homo sapiens) (UniProt Q07343). The experiment in a line: qHTS Assay for Inhibitors of PDE-IV (AID 607; active means well fitted activation curve with a large enough effect in the main read-out, with a control signal flat, not every such curve was filed as active; further: % of control where 0% means no effect). The conditions noted are these: HEK293 ACTOne CNG channel cells, membrane potential fluorescence; series mostly up to 22.9 µM. The method, boiled down: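 The readout is membrane depolarisation from a cAMP-sensing CNG channel, detected with a potential dye at ex 535/em 590. Cells were HEK293-derived (endogenous PDE-IV) at 1000 cells/well, titrated up to 22.9 uM final.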

For test [9], the target named is Cytochrome P450 3A4 (Homo sapiens) (UniProt P08684). The experiment in a line: qHTS Assay for Inhibitors and Substrates of Cytochrome P450 3A4 (AID 884; active means well fitted curve in the direction sought with a large enough effect; an effect the other way counts as inactive or inconclusive; further: on the % scale 0 is the no-effect control and ±100 the full control effect; nearly all actives have a fitted effect of over 50% in size). To be noted: recombinant CYP3A4, Luciferin-PPXE luminescence; series mostly up to 57.1 µM. The method, boiled down: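 20 nM human CYP3A4 with 25 uM Luciferin-PPXE (at KM) in 200 mM KPO4, preincubated 10 min with compound; NADPH regeneration started a 60 min RT reaction. Luciferin detected by luminescence, normalized to 57 uM ketoconazole as full inhibition.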

The target is the same in test [10]. The experiment in a line: qHTS Assay for Activators of Cytochrome P450 3A4 (AID 885; active means well fitted curve in the direction sought with a large enough effect; an effect the other way counts as inactive or inconclusive; further: nearly all actives have a fitted effect of over 65% in size). The conditions noted are these: recombinant CYP3A4, Luciferin-PPXE luminescence, 60 min; series mostly up to 11.4 µM. In a few lines: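 Steps: enzyme/substrate mix dispensed; compound added, 10 min RT; NADPH regeneration solution added, 60 min RT; luciferin detection buffer stops reaction; 20 min later luminescence measured.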

Test [11] addresses Cytochrome P450 2C9 (Homo sapiens) (UniProt P11712). The test can be described thus: qHTS Assay for Inhibitors and Substrates of Cytochrome P450 2C9 (AID 883; active means well fitted curve in the direction sought with a large enough effect; an effect the other way counts as inactive or inconclusive; further: potency means the concentration at half of the fitted maximal effect; nearly all actives have a fitted effect of over 60% in size). The conditions noted are these: recombinant CYP2C9, luciferin-H luminescence, 60 min; series mostly up to 11.4 µM. The method, boiled down: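 Inhibition of CYP2C9 is scored as loss of luminescence, with 57uM sulphaphenazole defining 100% inhibition. Substrate Luciferin-H is used at 100uM, equal to its KM; enzyme at 10nM in 25mM KPO4, 60 min at 37C with NADPH regeneration.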

Values without a mark were called inactive. Inconclusive results are not listed. Active and inactive are the calls of the source. Unless noted, the call rests on the fitted dose curve; in most records, active means well fitted curve in either direction with a large enough effect (not every such curve was filed as active); inconclusive means small, poorly fitted or top-dose-only effect, or another doubt; inactive means flat fitted curve, though single readings scatter.

The values below come from PubChem BioAssay (NCATS).

Sequence of Glucocorticoid receptor (Homo sapiens) (P04150 whole entry, looked up): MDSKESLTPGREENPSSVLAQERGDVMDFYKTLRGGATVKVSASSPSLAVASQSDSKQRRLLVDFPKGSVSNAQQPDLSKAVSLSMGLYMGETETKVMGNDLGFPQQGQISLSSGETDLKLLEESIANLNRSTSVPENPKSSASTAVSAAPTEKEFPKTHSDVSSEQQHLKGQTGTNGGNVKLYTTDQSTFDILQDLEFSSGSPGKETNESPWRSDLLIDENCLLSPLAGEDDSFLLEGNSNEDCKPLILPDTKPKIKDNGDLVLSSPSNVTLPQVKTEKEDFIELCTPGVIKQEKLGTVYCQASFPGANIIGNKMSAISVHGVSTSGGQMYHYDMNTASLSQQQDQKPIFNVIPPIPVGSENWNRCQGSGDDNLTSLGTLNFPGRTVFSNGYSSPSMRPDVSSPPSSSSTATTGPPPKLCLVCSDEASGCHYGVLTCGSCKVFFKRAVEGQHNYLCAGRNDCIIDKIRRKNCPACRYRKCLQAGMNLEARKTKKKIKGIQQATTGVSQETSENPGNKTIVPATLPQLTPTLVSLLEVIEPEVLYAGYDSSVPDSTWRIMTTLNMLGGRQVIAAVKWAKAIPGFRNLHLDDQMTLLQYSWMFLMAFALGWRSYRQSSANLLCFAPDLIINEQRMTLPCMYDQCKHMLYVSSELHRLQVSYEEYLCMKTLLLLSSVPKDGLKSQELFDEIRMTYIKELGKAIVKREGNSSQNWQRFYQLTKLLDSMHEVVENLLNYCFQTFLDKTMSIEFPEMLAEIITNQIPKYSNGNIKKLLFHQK
Sequence of Lysosomal acid glucosylceramidase (Homo sapiens) (P04062 whole entry, looked up): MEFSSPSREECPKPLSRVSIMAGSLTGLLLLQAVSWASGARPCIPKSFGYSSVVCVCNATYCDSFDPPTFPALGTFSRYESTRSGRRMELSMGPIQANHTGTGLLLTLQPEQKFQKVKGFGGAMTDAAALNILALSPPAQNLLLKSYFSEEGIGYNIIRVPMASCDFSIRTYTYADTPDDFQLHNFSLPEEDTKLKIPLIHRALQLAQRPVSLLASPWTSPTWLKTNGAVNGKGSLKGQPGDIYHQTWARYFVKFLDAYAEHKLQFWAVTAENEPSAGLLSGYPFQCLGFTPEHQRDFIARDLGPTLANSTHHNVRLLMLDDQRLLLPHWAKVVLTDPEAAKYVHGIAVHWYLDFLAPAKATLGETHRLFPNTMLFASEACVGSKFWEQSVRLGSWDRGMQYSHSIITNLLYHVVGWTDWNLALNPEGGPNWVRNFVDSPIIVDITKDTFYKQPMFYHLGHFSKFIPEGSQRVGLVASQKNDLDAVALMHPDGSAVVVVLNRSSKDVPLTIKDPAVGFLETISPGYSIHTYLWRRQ
Sequence of 3',5'-cyclic-AMP phosphodiesterase 4B (Homo sapiens) (Q07343 whole entry, looked up): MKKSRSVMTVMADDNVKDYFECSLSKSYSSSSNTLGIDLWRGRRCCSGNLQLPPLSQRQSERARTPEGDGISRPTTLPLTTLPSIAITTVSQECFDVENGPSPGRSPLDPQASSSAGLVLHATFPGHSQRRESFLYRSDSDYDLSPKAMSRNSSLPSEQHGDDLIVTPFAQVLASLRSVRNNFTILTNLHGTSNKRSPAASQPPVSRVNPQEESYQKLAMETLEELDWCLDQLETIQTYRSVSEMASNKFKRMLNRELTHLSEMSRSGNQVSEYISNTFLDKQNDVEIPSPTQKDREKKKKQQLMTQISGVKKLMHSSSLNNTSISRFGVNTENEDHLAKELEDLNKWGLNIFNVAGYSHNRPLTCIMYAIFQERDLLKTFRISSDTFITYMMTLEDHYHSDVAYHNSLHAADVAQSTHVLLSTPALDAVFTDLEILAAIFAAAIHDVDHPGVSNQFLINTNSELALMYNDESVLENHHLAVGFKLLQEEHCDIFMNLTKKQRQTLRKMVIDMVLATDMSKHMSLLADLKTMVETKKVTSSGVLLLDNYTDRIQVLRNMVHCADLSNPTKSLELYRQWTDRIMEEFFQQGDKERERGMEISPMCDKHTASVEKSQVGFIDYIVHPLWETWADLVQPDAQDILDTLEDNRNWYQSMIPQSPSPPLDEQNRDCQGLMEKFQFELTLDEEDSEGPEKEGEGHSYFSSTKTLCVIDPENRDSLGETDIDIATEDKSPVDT
Sequence of Cytochrome P450 3A4 (Homo sapiens) (P08684 whole entry, looked up): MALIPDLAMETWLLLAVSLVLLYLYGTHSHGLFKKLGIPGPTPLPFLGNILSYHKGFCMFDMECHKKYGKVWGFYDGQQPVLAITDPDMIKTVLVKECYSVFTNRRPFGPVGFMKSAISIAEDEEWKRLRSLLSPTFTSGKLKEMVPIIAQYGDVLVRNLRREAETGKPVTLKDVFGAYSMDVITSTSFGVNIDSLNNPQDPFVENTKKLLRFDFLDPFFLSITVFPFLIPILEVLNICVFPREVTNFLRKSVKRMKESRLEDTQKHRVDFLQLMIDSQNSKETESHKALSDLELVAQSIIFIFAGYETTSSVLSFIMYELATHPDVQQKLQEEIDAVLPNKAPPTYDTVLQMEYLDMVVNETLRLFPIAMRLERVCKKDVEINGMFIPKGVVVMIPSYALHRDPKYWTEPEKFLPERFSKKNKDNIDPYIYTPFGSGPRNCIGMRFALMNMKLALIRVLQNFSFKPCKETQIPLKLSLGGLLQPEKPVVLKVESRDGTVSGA
Sequence of Cytochrome P450 2C9 (Homo sapiens) (P11712 whole entry, looked up): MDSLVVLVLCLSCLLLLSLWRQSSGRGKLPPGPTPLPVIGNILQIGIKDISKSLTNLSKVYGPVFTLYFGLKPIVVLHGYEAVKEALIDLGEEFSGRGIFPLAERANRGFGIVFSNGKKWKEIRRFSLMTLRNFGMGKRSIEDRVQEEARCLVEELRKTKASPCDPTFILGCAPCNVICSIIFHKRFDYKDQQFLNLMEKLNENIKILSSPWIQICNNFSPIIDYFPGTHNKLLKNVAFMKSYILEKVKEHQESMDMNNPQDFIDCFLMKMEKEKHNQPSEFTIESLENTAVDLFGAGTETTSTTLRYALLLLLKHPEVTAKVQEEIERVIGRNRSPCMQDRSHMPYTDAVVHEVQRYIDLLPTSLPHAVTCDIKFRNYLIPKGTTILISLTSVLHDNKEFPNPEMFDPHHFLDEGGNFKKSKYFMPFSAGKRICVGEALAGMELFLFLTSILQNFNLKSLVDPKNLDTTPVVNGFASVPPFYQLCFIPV

As for `NC(N)=NC(N)=Nc1ccc(C(=O)O)cc1`, the Potency in test [1] was over 11.4 µM; in [5] it was over 46 µM; in test [6], over 9.22 µM. Also, the activity change, negative = inhibition was 7% in test [2] and 6.33% in test [3]. For the same molecule, the activity, negative = inhibition in [4] was 16.2%. The Potency result in [7] and in test [8] was “inactive” in each case.
For `FC(F)(F)c1cc(NC(=S)N2c3ccccc3-n3cccc3[C@H]2c2cccnc2)cc(C(F)(F)F)c1`, the values for the Potency in [1], in test [5] and in test [6] were over 11.4 µM, over 46 µM and over 9.22 µM, respectively. In addition, the activity change, negative = inhibition is -2.69% in [2] and 16.9% in test [3]. In addition, in [4], the activity, negative = inhibition was -5.05%. The Potency entry in test [7] and in test [8] was “inactive” each time.
On to `CC1=NNC(=S)NCCCN2CCN(CCCNC(=S)NN=C(C)C=NNC(=S)NCCCN3CCN(CCCNC(=S)NN=C1)CC3)CC2`, for which the figures for the Potency in [1], in [5] and in [6] were over 11.4 µM, over 46 µM and over 9.22 µM, respectively. The activity change, negative = inhibition is 4.7% in test [2] and 5.96% in test [3]. For the same molecule, the activity, negative = inhibition in [4] was -0.247%. In addition, the Potency result in test [7] and in test [8] was “inactive” throughout.
For `NC(=O)N[C@H](CC(=O)O)C(=O)O`, the Potency in [1] is over 11.4 µM; in [5], over 46 µM; in test [6], over 9.22 µM. For the same molecule, the values for the activity change, negative = inhibition in test [2] and in test [3] were -2.2% and 0.469%, respectively. Besides, in test [4], the activity, negative = inhibition was -0.625%. The Potency result in [7] and in [8] was “inactive” each time.
Take `O=C(O)[C@H]1CCCC[C@@H]1C(=O)Nc1nc2ccccc2[nH]1`: the Potency in test [1] was over 11.4 µM; in test [5], over 46 µM; in [6], over 9.22 µM. The activity change, negative = inhibition was 1.58% in test [2] and 9.82% in test [3]. Moreover, the activity, negative = inhibition in test [4] was 2.07%. In addition, the Potency result in [7] and in [8] was “inactive” in each case.
With `N[C@@H](CCCCO)C(=O)O`, the Potency in [1] was over 11.4 µM; in test [5] it was over 46 µM; in [6] it was over 9.22 µM. For the same molecule, the values for the activity change, negative = inhibition in test [2] and in [3] were 4.11% and -3.02%, respectively. Also, the activity, negative = inhibition in test [4] is -3.96%. In addition, the Potency entry in test [7] and in test [8] was “inactive” in each case.
As to `O=C(CSC1=NCCN1)c1ccccc1`, the Potency in [1] is over 11.4 µM; in test [5], over 46 µM; in test [6], over 9.22 µM. The values for the activity change, negative = inhibition in [2] and in [3] were -0.79% and -8.06%, respectively. Also, the activity, negative = inhibition in test [4] was -8.19%. For the same molecule, the Potency entry in test [7] and in [8] was “inactive” throughout.
As to `O=c1[nH]c(SCc2ccccc2[N+](=O)[O-])nc2nc[nH]c12`, the Potency in test [1] was over 11.4 µM; in test [5], over 46 µM; in [6] it was over 9.22 µM. Also, the activity change, negative = inhibition was 9.58% in [2], 13.2% in [3] and -21.6% [at 11.4 µM] in [9]. Moreover, the activity, negative = inhibition in [4] was 10.1%. Also, the Potency result in [7], in test [8] and in test [10] was “inactive” throughout.
For `CN1CCN(CCCNN)CC1`, the results for the Potency in test [1], in [5] and in test [6] were over 11.4 µM, over 46 µM and over 9.22 µM, respectively. Moreover, the results for the activity change, negative = inhibition in test [2] and in test [3] were 3.15% and 0.682%, respectively. Also, the activity, negative = inhibition in test [4] was 1.99%. Further, the Potency entry in [7] and in [8] was “inactive” in each case.
On to `O=C(O)Cc1cccc2c(=O)cc(-c3ccccc3)oc12`, for which the Potency in test [1] was over 11.4 µM; in test [5] it was over 46 µM; in test [6] it was over 9.22 µM. The activity change, negative = inhibition in test [2] was -1.49%; in [3], -5.58%. The activity, negative = inhibition in [4] was -3.42%. Moreover, the Potency result in [7] and in test [8] was “inactive” in each case.
Turning to `O[C@H]([C@H](O)[C@@H](O)c1nc2ccccc2[nH]1)[C@@H](O)c1nc2ccccc2[nH]1`, the results for the Potency in test [1], in test [5] and in test [6] were over 11.4 µM, over 46 µM and over 9.22 µM, respectively. In addition, the activity change, negative = inhibition is 6.21% in [2] and 19.9% in test [3]. The activity, negative = inhibition in test [4] is 6.86%. Further, the Potency entry in test [7] and in [8] was “inactive” throughout.
Turning to `Cc1cc(Cl)ccc1Nc1sc(C(=O)c2cc3cc(Cl)ccc3o2)c(N)c1C#N`, the Potency in test [1] was over 11.4 µM; in test [5], over 46 µM; in test [6], over 9.22 µM; in [11], 1.26 µM (active). Moreover, the activity change, negative = inhibition is -2.93% in test [2] and 14.9% in [3]. Moreover, the activity, negative = inhibition in test [4] is -13.7%. Also, the Potency result in test [7] and in [8] was “inactive” each time.
